Sampled rows, rich in hits. Any-hit rate of the full collection: about 2.6%.
PME-1 primary = blocks human protein phosphatase methylesterase 1; Q9Y570; recombinant PME-1, FP-Rh probe fluorescence polarization; inhibition, % at 5.9 µM; actives 0.53% (n = 320,000);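 active = inhibition above the campaign mean of all compounds plus 3 SD, cut at about 26% in these data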;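 note: competitive labeling of PME-1 active site by serine hydrolase directed probe; 0% = PME-1 with DMSO and 100% = wells lacking PME-1 enzyme; inhibitors block probe labeling so polarization falls and inhibition rises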
PAD4 FP inh = inhibitors of human PAD4. Q9UM07. AID 485272. inhibition, % at 6.36 µM. recombinant PAD4, RCA probe fluorescence polarization. actives 0.41% (n = 330,000);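 active = percent inhibition above a cutoff equal to the mean of all tested compounds plus 3 SD, cut at about 15% in these data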;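 note: 0% = PAD4 with RCA probe and DMSO and 100% = probe without PAD4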
TCR CD3 inh = human TCR-CD3 binding inhibition | TAMRA-labeled TCR probe fluorescence, biochemical | inhibition, % at 9.4 µM | actives 0.37% (n = 360,000) | AID 651800;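 note: recombinant mutant TCR 2C K166C tagged with TAMRA read by polarization; 0% = receptor in buffer alone and 100% = receptor with positive control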
SIAE primary = human SIAE inhibition, primary screen; inhibition, % at 9.66 µM; actives 0.69% (n = 370,000); SIAE FP-Rh probe binding, fluorescence polarization; Q9HAT2;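 active = inhibition above a cutoff: mean of compounds within the control limits plus 3 SD of those, cut at about 17% in these data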;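 note: 0% = plate median of compound wells and 100% = probe without SIAE protein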
Fam108B counter = counter-screen for RBBP9 inhibitors: inhibitors of mouse Fam108B | recombinant Fam108B, FP-Rh probe fluorescence polarization | actives 0.33% (n = 300,000) | inhibition, % at 9.51 µM;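 active = inhibition above the screen mean inhibition plus 3 SD, computed separately per campaign, cut at about 18% in these data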;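 note: inhibitors lower polarization as less probe binds the enzyme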
PRMT1 FP inh = inhibitors of human PRMT1; inhibition, % at 2.79 µM; recombinant PRMT1, activity-based probe fluorescence polarization; actives 1.3% (n = 370,000); AID 652257;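 active = inhibition above about 21% made by adding two undisclosed values, limit read from the data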
Target sequence (Q99873 whole entry, looked up): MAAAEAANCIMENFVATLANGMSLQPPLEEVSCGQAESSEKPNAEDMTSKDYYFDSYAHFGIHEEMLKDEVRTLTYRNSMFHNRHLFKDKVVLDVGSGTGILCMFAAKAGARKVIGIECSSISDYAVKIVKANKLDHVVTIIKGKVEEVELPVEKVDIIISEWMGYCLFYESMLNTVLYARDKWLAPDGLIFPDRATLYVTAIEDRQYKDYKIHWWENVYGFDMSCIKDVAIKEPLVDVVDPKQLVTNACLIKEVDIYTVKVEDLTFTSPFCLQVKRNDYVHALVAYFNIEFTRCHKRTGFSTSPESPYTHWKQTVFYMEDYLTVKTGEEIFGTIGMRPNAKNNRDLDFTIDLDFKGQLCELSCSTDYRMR
BSA probe FL = counter-screen for TCR-CD3 interaction inhibitors: BSA probe; shares compounds with TCR CD3 inh; TAMRA-labeled BSA probe fluorescence counterscreen; inhibition, % at 9.4 µM; actives 10% (n = 1,200); AID 652035; in the data active = inhibition above about 23%;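 note: 0% = buffer low control and 100% = reference high control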
TCR-CD3 conf = TCR-CD3 interaction inhibition, confirmation; inhibition, % at 9.4 µM; TAMRA-labeled TCR probe fluorescence binding assay; AID 652036; shares compounds with TCR CD3 inh; actives 48% (n = 1,200)
Active calls of the source: *; x = no result shown. Cut-off read from the data, not from the text of the source, unless noted: active = inhibition above about 19%; inactive = the rest.

SMILES	PME-1 primary	PAD4 FP inh	TCR CD3 inh	SIAE primary	Fam108B counter	PRMT1 FP inh	BSA probe FL	TCR-CD3 conf
Cc1nnc(NC(=O)CSc2nnc(CC(=O)Nc3ccccc3F)n2C)s1	0	6	66*	-2	0	-1	2	3
CCNc1ccc(Br)cc(C(=O)/C=C/c2ccc(Cl)cc2)c1=O	10	-1	x	x	11	x	x	x
Cc1cc(C)c2c(N)c(C(=O)NN)sc2n1	32*	-9	38*	13	6	0	-8	29*
CC(=O)c1sc2nc(-c3ccco3)ccc2c1N	-7	-4	24*	9	16	52*	-6	3
O=C(Nc1cccc(NC(=O)c2ccc(-c3ccc(Br)cc3)o2)c1)c1ccco1	-86	-34	56*	-91	-32	-4	24*	44*
Cc1cccc(OCC(=O)NCC(=O)N/N=C/c2cc(Br)cc(Br)c2O)c1	0	-2	51*	5	3	4	-18	41*
CCn1c(=O)n(CC(=O)N2CCCN(Cc3ccccc3)CC2)c(=O)c2ccccc21	x	x	x	-7	x	2	x	x
Fc1ccccc1-c1nc(N2CCCCC2)c2ccccc2n1	-8	3	28*	-5	3	0	14	7
N#CCC[C@H]1CC[C@]2(CCCN(C(=O)C3CCCC3)C2)O1	x	x	x	-1	x	0	x	x
CC(=O)c1cccc(NC(=O)C(OC(=O)c2cccc(S(=O)(=O)N(C)c3ccccc3)c2)c2ccccc2)c1 (stereo not given)	-35	-3	31*	-26	-32	-3	12	32*
O=C(NCC(=O)N(CC1CCCO1)C(C(=O)NC1CCCCC1)c1ccccc1)c1cccs1 (stereo not given)	-2	-1	29*	6	-3	4	4	2
c1cc(-c2ccoc2)n2ccnc2c1	x	x	25*	15	x	21	19	16
O=C(NNC(=O)C1CCN(S(=O)(=O)c2ccc(Cl)cc2)CC1)c1ccccc1O	6	0	34*	4	-3	4	-3	31*
CN1C2C=C3C(C#N)=C(N)C(C#N)(C#N)[C@H](c4c(F)cccc4F)[C@H]3C1CC2 (stereo not given in full)	-3	-5	10	7	-2	12	x	x
CC1(C)CC2CC(C)(CN2S(=O)(=O)c2ccc(C(=O)Nc3cccc(S(=O)(=O)N4CCOCC4)c3)cc2)C1 (stereo not given)	-78	0	35*	-92	-49	-2	5	29*
Cc1ccc(Cn2ccsc2=NC(=O)COC(=O)c2ccc(NC(=O)CC#N)cc2)cc1	11	-17	27*	-14	-6	0	8	6
CC(C)(C)C(=O)Nc1ccc(C(=O)N/N=C/c2ccccc2OC(=O)c2ccc(Cl)cc2)cc1	-74	-1	26*	-63	-33	-3	25*	43*
C#Cc1cccc(OCC(C)CN2CCC(C(O)(c3ccccc3)c3ccccc3)CC2)c1 (stereo not given)	x	x	x	-2	x	-5	x	x
COc1ccc(OC)c(Nc2nnc(C)c(=O)[nH]2)c1	0	0	0	12	-2	-1	x	x
O=C(CCCN1C(=O)/C(=C/c2cccs2)SC1=S)NNC(=O)c1ccccc1O	-22	0	31*	-9	-11	-3	-5	31*
COCCCn1c(=N)c(C(N)=S)cc2c(=O)n3cccc(C)c3nc21	-7	-2	28*	4	2	0	-4	12
O=C(/C=C/c1ccccc1)Nc1cccc(C(=O)NCCCCc2ccccc2)c1	x	x	44*	-151	x	5	7	16
COC(=O)C1CCN(C(=O)c2cc(-c3ccco3)nc3ccccc23)CC1	x	-1	27*	11	x	22*	4	31*
Cc1cc(C)nc(N2CCC(C(=O)N(C)CCc3ccccn3)CC2)n1	x	x	x	11	x	-9	x	x
COC(=O)C1CN(Cc2ccccc2)CCS(=O)(=O)N1Cc1cn(Cc2ccc(Cl)cc2)nn1 (stereo not given)	x	x	x	4	x	-1	x	x
SMILES	PME-1 primary	PAD4 FP inh	TCR CD3 inh	SIAE primary	Fam108B counter	PRMT1 FP inh	BSA probe FL	TCR-CD3 conf
Cc1ccc(SCc2cc(=O)n3[nH]c(C)nc3n2)cc1	4	-7	-6	1	0	2	x	x
N/C(=N\C(=O)OCc1ccccc1)N(CC#CC1=CCCCC1)CC1CC1	x	x	x	-4	x	4	x	x
CC1(C)CC(=O)C(C=Nc2ccc(O)c(N=CC3=C(O)CC(C)(C)CC3=O)c2)=C(O)C1	-4	-13	-5	-1	-1	8	x	x
COc1ccccc1C(=O)NNC(=S)NC(=O)c1ccco1	0	0	21*	6	-4	-1	-9	14
O=C(NCc1c(F)cccc1F)C1CCC(CNS(=O)(=O)c2cccc3cccnc23)CC1 (stereo not given)	x	x	x	-6	x	-3	x	x
Oc1oc(-c2ccccc2)nc1/C=N/c1ccccn1	4	-2	3	-8	12	-1	x	x
O=C(Cc1ccccc1)N1CCC(Oc2cccnc2)CC1	x	x	x	-2	x	-3	x	x
COc1cccc2[nH]c(C(=O)NC(C)c3ccccc3)cc12 (stereo not given)	0	-5	2	7	1	-2	x	x
CN(C)C(C(=O)Nc1cc(Cl)cc(Cl)c1)c1ccccc1 (stereo not given)	0	-3	135*	1	1	-1	3	0
COc1ccc(N(C(=O)C(C)C)S(=O)(=O)c2cccs2)cc1	6	-5	-3	-8	-4	0	x	x
COc1ccccc1NC(=O)c1c(Nc2ccccc2C)sc(C(=O)Nc2cccc(Cl)c2)c1N	-39	-1	21*	-71	-38	-3	6	12
O=C(NC1=NC2(C=C3CCCCC3n3c(=O)n(-c4ccccc4)c(=O)n32)CN1CC1CC1)c1ccccc1 (stereo not given)	x	x	x	3	x	4	x	x
C[C@@H]1CN([C@H](C)CO)C(=O)c2cc(NC(=O)Nc3ccc(C(F)(F)F)cc3)ccc2O[C@H]1CN(C)S(=O)(=O)c1ccccc1	x	0	30*	-174	x	-1	-2	15
CC(=O)N(C)C1(c2nnnn2CCOC(=O)Nc2ccc(Cl)cc2)CCCCC1	0	5	30*	-2	4	-2	1	2
COCCCN1C(=O)[C@H](CC(=O)N2CCSCC2)[C@]2(C(=O)OC)CCCCC=C12	x	x	x	2	x	3	x	x
CN(C)CCCN1C(=O)c2cccc3cccc(c23)C1=O	0	-1	8	7	-6	0	x	x
O=C(NCCc1c[nH]c2ccccc12)OCc1cn(Cc2cc(F)ccc2F)nn1	x	x	x	6	x	4	x	x
Cc1ccccc1Nc1nc(-c2sc(NC(=O)c3ccc([N+](=O)[O-])cc3)nc2C)cs1	5	6	x	x	14	x	x	x
CC(C)CC(=O)N1CCc2cc(S(=O)(=O)N(C)Cc3ccco3)ccc21	x	x	x	3	x	7	x	x
O=C(NNC(=O)c1cc(-c2ccncc2)nc2ccccc12)c1ccccc1O	-6	-4	28*	-1	4	-1	-10	21*
COc1cccc(/C=C2\SC(=S)N(CCC(=O)NNC(=O)c3ccccc3OC)C2=O)c1	-6	-9	41*	5	0	-2	1	22*

Source: PubChem BioAssay
